In PubChem BioAssay (NCATS):
Inconclusive results are not listed. More than one record can exist for a structure, and the calls need not agree. The source made the active and inactive calls. Unless noted, calls come from the whole dose curve.

Key:
[1] = Primary qHTS for Huh7 cytotoxicity: counterscreen for inhibitors of MERS-S pseudotyped particle cell entry (AID 1479147)
[2] = Primary qHTS for inhibitors of MERS-S pseudo-typed particle cell entry (AID 1479149); note: nearly all actives have a fitted effect of over 60% in size; note: potency is the fitted concentration of half-maximal effect
[3] = Primary qHTS for Vero E6 cytotoxicity: counterscreen for inhibitors of SARS-S pseudo-typed particle cell entry (AID 1479150)
[4] = Primary qHTS for inhibitors of La Crosse Virus (LACV) - induced cell death in SH-SY5Y cells (AID 1508616; active = well fitted curve in the direction sought with a large enough effect; an effect the other way counts as inactive or inconclusive;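 note: top concentration of the series differs between compounds; higher means more rescue of cells from virus-induced death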)
Summary of the method: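 Cytopathicity rescue screen: compounds pinned onto SH-SY5Y cells, which are then infected with LACV (MOI 0.01) and held 6 days at 37C. Percent activity is scaled between infected DMSO control and uninfected DMSO control.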

[5] = biological target: Calcium and integrin-binding protein 1 (Homo sapiens) (UniProt Q99828); experiment: Primary qHTS for Identification of Calcium Integrin Binding Protein 1 (CIB1) Competitor (AID 1508620; active = well fitted curve in the direction sought with a large enough effect; an effect the other way counts as inactive or inconclusive;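 note: GST tagged CIB1 binding a fluorescein labelled alphaIIb integrin peptide tracer; top concentration of the series differs between compounds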)
Calcium and integrin-binding protein 1 (Homo sapiens), sequence (Q99828 whole entry, looked up): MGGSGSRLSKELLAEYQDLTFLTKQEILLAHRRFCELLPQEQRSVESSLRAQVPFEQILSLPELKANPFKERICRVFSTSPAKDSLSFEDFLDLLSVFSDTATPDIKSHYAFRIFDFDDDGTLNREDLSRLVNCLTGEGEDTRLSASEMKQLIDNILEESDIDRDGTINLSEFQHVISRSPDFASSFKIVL
Summary of the method: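 CIB1-GST (1 uM final) and compound incubated 15 min at room temperature before adding FITC-alphaIIb peptide tracer (100 nM final). Competition for binding read by fluorescence polarization (ex 480, em 540) after another 15 min at room temperature.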

[6] = A High-Content qHTS Against Drug Library for the Identification of Small Molecules that Inhibit DYT1 Early Onset Primary Dystonia-Associated Cell Pathology (AID 1645839)
Summary of the method: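 High-content imaging quantified EGFP-TorsinA mislocalization in HEK293-derived cells inducibly expressing DYT1 mutant torsinA, after 48 h exposure to compound given together with tetracycline induction. Cell count served as a toxicity channel alongside %pathology.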

[7] = Cytotoxicity counterscreen for inhibitors of SARS-CoV-2 cell entry (AID 1645845); note: nearly all actives have a fitted effect of over 50% in size
Summary of the method: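 ATP-content luminescence (ATPLite 1step, 15 min RT) read after 48 h compound exposure of Expi293F cells stably expressing human ACE2; normalized to cells-only wells and media-only wells.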

[8] = Primary qHTS to identify inhibitors of SARS-CoV-2 cell entry (AID 1645846); conditions: activity change, negative = inhibition: at 57.1 µM (top of the series) unless noted; note: nearly all actives have a fitted effect of over 45% in size; note: potency is the fitted concentration of half-maximal effect
Summary of the method: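 Inhibition of spike-mediated entry was scored in human ACE2-transfected Expi293F cells. Particles were MLV-pseudotyped with Wuhan-Hu-1 S carrying a 19-aa C-terminal deletion; signal was luciferase after two days, scaled between spike PP and fusion-protein-free PP.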

[9] = Confirmatory qHTS to identify inhibitors of SARS-CoV-2 cell entry (AID 1645844); note: nearly all actives have a fitted effect of over 45% in size; note: potency is the fitted concentration of half-maximal effect
Summary of the method: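 Luminescence entry read-out after 48 h: spike-pseudotyped MLV particles (Wuhan-Hu-1, 19-aa C-terminal truncation) added to compound-pretreated (1 h) HEK293-ACE2 cells; Data were normalised to bald PP and spike PP wells.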

[10] = biological target: Cytochrome P450 2C9 (Homo sapiens) (UniProt P11712); experiment: Cytochrome P450 family 2 subfamily C member 9 (CYP2C9) small molecule antagonists: luciferase biochemical (cell-free) qHTS assay (AID 1645842; active = well fitted curve in the direction sought with a large enough effect in the repeat runs; an effect the other way counts as inactive or inconclusive; note: nearly all actives have a fitted effect of over 55% in size)
Cytochrome P450 2C9 (Homo sapiens), sequence (P11712 whole entry, looked up): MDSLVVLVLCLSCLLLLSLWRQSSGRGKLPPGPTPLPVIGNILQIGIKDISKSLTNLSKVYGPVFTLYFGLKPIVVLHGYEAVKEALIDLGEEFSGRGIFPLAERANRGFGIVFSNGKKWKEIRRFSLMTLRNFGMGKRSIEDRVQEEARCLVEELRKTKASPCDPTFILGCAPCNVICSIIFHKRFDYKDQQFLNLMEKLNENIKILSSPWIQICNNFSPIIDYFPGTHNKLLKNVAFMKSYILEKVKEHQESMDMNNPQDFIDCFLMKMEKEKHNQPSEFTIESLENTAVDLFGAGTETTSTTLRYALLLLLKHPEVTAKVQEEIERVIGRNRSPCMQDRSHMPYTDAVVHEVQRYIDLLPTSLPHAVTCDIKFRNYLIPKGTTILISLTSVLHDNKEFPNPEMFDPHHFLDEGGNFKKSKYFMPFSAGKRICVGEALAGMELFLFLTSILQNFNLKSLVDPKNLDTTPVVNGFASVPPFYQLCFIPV
Summary of the method: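 P450-Glo CYP2C9 system: proluciferin substrate with enzyme in mix containing 0.4% BSA, 10 min at room temperature, then NADPH regeneration solution added and incubated 1 h at 37C. Detection reagent stopped reaction; luminescence read after 20 min as RLU.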

[11] = biological target: Cytochrome P450 2D6 (Homo sapiens) (UniProt P10635); experiment: Cytochrome P450 family 2 subfamily D member 6 (CYP2D6) small molecule antagonists: luciferase biochemical (cell-free) qHTS assay (AID 1645840; active = well fitted curve in the direction sought with a large enough effect in the repeat runs; an effect the other way counts as inactive or inconclusive; note: nearly all actives have a fitted effect of over 55% in size; note: potency is the fitted concentration of half-maximal effect)
Cytochrome P450 2D6 (Homo sapiens), sequence (P10635 whole entry, looked up): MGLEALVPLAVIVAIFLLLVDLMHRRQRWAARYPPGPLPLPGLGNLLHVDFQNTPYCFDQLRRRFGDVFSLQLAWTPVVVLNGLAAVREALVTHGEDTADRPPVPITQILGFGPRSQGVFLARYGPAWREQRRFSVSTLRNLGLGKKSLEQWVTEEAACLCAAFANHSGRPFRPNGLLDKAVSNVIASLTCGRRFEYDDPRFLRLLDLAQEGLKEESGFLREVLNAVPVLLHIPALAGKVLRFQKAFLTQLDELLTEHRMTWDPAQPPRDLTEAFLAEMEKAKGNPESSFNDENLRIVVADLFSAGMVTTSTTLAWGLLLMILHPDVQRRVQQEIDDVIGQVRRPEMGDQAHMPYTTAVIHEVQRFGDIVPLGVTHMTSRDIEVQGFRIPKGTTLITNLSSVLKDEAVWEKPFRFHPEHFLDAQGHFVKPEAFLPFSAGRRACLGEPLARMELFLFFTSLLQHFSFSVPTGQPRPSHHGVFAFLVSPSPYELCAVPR
Summary of the method: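 P450-Glo CYP2D6 system: proluciferin substrate converted by enzyme to luciferin, read by luminescence proportional to activity. Enzyme-substrate mix with compound 10 min at room temperature, then NADPH regeneration 1 h before detection reagent.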

[12] = Primary qHTS for small molecule stabilizers of the endoplasmic reticulum resident proteome: Secreted ER Calcium Modulated Protein (SERCaMP) assay (AID 1508630; active = well fitted curve in the direction sought with a large enough effect; an effect the other way counts as inactive or inconclusive)
Summary of the method: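 The SH-SY5Y reporter protocol was run at 3 concentrations up to 38.3 uM (primary) or 11 concentrations (follow-up): 16 h compound, 100 nM thapsigargin for 4 h, then extracellular luciferase luminescence.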

O=P1(NCCCl)OCCCN1CCCl (centres undefined)
inactive: Potency [1] | Potency [2] | Potency [3] | Potency [4] | Potency [5] | Potency [6] | Potency [7] | Potency [8]
-11%: activity change, negative = inhibition [8]

Cc1cn([C@H]2C[C@H](N=[N+]=[N-])[C@@H](CO)O2)c(=O)[nH]c1=O
inactive: Potency [1] | Potency [2] | Potency [3] | Potency [7]
active: Potency [9] 0.541 µM | Potency [8] 1 µM

CCc1c2c(nc3ccc(OC(=O)N4CCC(N5CCCCC5)CC4)cc13)-c1cc3c(c(=O)n1C2)COC(=O)[C@]3(O)CC
inactive: Potency [1] | Potency [3]
-95.5%: activity change, negative = inhibition [8]
active: Potency [2] 10 µM | Potency [9] 0.136 µM | Potency [8] 0.891 µM

Cc1ccc(S(=O)(=O)NC(=O)NN2CC3CCCC3C2)cc1 (centres undefined)
inactive: Potency [1] | Potency [2] | Potency [3] | Potency [7]

CCCN(CCc1cccs1)[C@H]1CCc2c(O)cccc2C1
inactive: Potency [1] | Potency [2] | Potency [3] | Potency [7]

CCCc1cc(=O)[nH]c(=S)[nH]1
inactive: Potency [1] | Potency [2] | Potency [3] | Potency [9] | Potency [7]

CCC1(c2ccccc2)C(=O)NCNC1=O
inactive: Potency [1] | Potency [2] | Potency [3] | Potency [7]

CC(S)C(=O)NCC(=O)O (centres undefined)
inactive: Potency [1] | Potency [2] | Potency [3] | Potency [7]

NNCCc1ccccc1
inactive: Potency [1] | Potency [2] | Potency [3] | Potency [7]

CNS(=O)(=O)CCc1ccc2[nH]cc(C3CCN(C)CC3)c2c1
inactive: Potency [1] | Potency [2] | Potency [3] | Potency [7]

COc1ccc(C(CN(C)C)C2(O)CCCCC2)cc1 (centres undefined)
inactive: Potency [1] | Potency [2] | Potency [3] | Potency [4] | Potency [6] | Potency [10] | Potency [7] | Potency [8]

Cc1onc(-c2c(Cl)cccc2Cl)c1C(=O)N[C@@H]1C(=O)N2[C@@H]1SC(C)(C)[C@@H]2C(=O)O
inactive: Potency [1] | Potency [2] | Potency [3] | Potency [7]

C=CCN1CC[C@]23c4c5ccc(O)c4O[C@H]2C(=O)CC[C@@]3(O)[C@H]1C5
inactive: Potency [1] | Potency [2] | Potency [3] | Potency [4] | Potency [5] | Potency [6] | Potency [10] | Potency [7]
2.17%: activity change, negative = inhibition [8]

Cc1[nH]c(=O)c(C#N)cc1-c1ccncc1
inactive: Potency [1] | Potency [2] | Potency [3] | Potency [7]

O=C1CCc2ccc(OCCCCN3CCN(c4cccc(Cl)c4Cl)CC3)cc2N1
inactive: Potency [1] | Potency [3]
active: Potency [2] 11.2 µM | Potency [9] 19.2 µM

COC(c1ccccc1)(c1ccccc1)[C@H](Oc1nc(C)cc(C)n1)C(=O)O
inactive: Potency [1] | Potency [2] | Potency [3] | Potency [9] | Potency [7] | Potency [8]
-34.8%: activity change, negative = inhibition [8]

CCC(=O)O[C@H]1[C@H](O[C@@H]2[C@@H](C)[C@H](O[C@H]3C[C@@](C)(OC)[C@@H](O)[C@H](C)O3)[C@@H](C)C(=O)O[C@H](CC)[C@@](C)(O)[C@H](O)[C@@H](C)C(=O)[C@H](C)C[C@@]2(C)O)O[C@H](C)C[C@@H]1N(C)C
inactive: Potency [1] | Potency [2] | Potency [3] | Potency [7]

CC(C)(C)C(=O)OCOP(=O)(COCCn1cnc2c(N)ncnc21)OCOC(=O)C(C)(C)C
inactive: Potency [1] | Potency [2] | Potency [3] | Potency [7]
-90.1%: activity change, negative = inhibition [8]
active: Potency [9] 0.0086 µM

C=C1C[C@@H]2[C@H](CC[C@]3(C)C(=O)CC[C@@H]23)[C@@]2(C)C=CC(=O)C=C12
inactive: Potency [1] | Potency [2] | Potency [3] | Potency [4] | Potency [5] | Potency [11] | Potency [7]

CCN(CC)CCNC(=O)c1cc(Cl)c(N)cc1OC
inactive: Potency [1] | Potency [2] | Potency [3] | Potency [7]

CC[C@@H](CO)NC(=O)[C@@H]1C=C2c3cccc4[nH]cc(c34)C[C@H]2N(C)C1
-4.87%: activity change, negative = inhibition [8]
inactive: Potency [1] | Potency [2] | Potency [3] | Potency [4] | outcome [12] | Potency [6] | Potency [10] | Potency [7]

Clc1ccc(COC(Cn2ccnc2)c2ccc(Cl)cc2Cl)cc1 (centres undefined)
inactive: Potency [1] | Potency [3] | Potency [4] | Potency [5]
active: Potency [2] 25.1 µM | Potency [11] 0.219 µM | Potency [9] 9.61 µM

N[C@@H](Cc1ccc(N(CCCl)CCCl)cc1)C(=O)O
inactive: Potency [1] | Potency [2] | Potency [3] | Potency [5] | outcome [12] | Potency [6] | Potency [7]
active: Potency [11] 19.5 µM | Potency [9] 0.681 µM

CC[C@]1(O)C[C@@H]2CN(CCc3c([nH]c4ccccc34)[C@@](C(=O)OC)(c3cc4c(cc3OC)N(C)[C@H]3[C@@](O)(C(=O)OC)[C@H](OC(C)=O)[C@]5(CC)C=CCN6CC[C@]43[C@@H]65)C2)C1
active: Potency [9] 0.0764 µM
inactive: Potency [1] | Potency [2] | Potency [3] | Potency [7]
-82.9%: activity change, negative = inhibition [8]

CN(C)CCc1c[nH]c2ccc(C[C@H]3COC(=O)N3)cc12
inactive: Potency [1] | Potency [2] | Potency [3] | Potency [7]

CN(C)[C@@H]1C(=O)C(C(N)=O)=C(O)[C@@]2(O)C(=O)C3=C(O)c4c(O)ccc(Cl)c4[C@@H](O)[C@H]3C[C@@H]12
inactive: Potency [1] | Potency [2] | Potency [3] | Potency [7]

C=C(CC)C(=O)c1ccc(OCC(=O)O)c(Cl)c1Cl
inactive: Potency [1] | Potency [2] | Potency [3] | Potency [7]
active: Potency [9] 8.57 µM | Potency [8] 17.8 µM

CN1CCC[C@@H]1Cc1c[nH]c2ccc(CCS(=O)(=O)c3ccccc3)cc12
inactive: Potency [1] | Potency [2] | Potency [3] | Potency [7]

CCCCc1ncc(/C=C(\Cc2cccs2)C(=O)O)n1Cc1ccc(C(=O)O)cc1
inactive: Potency [1] | Potency [2] | Potency [3] | Potency [7]

O=C(O)COCCN1CCN(C(c2ccccc2)c2ccc(Cl)cc2)CC1 (centres undefined)
inactive: Potency [1] | Potency [2] | Potency [3] | Potency [7]
-14.4%: activity change, negative = inhibition [8]

CO[C@H]1C=CO[C@@]2(C)Oc3c(C)c(O)c4c(O)c(c(/C=N/N5CCN(C)CC5)c(O)c4c3C2=O)NC(=O)/C(C)=C\C=C[C@H](C)[C@H](O)[C@@H](C)[C@@H](O)[C@@H](C)[C@H](OC(C)=O)[C@@H]1C
inactive: Potency [1] | Potency [2] | Potency [3] | Potency [7]
